Molecules are shown by their SMILES. Inconclusive results are not listed. Entries that show only a call come without a potency. The source made the active and inactive calls. The call rests on the fitted dose curve; in most records, active means well fitted inhibition curve with a large enough effect; inconclusive means small, poorly fitted or top-dose-only effect; inactive means no such curve, though single readings can be large or run the other way.

For the first test, the system named is Zika virus NS2B-NS3 protease (unlinked complex). The test is described as follows: Primary screen GU Rhodamine qHTS for Zika virus inhibitors: Unlinked NS2B-NS3 protease assay (AID 1347159). Further: nearly all actives have a fitted effect of over 60% in size. Further: potency means the concentration at half of the fitted maximal effect. The note with it: Recombinant ZIKV NS2B-NS3 protease, Rhodamine110 substrate fluorescence; series mostly up to 107 µM. In a few lines:
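Compounds, tested up to 114 microM, were incubated for 15 minutes with 25 nM unlinked NS2B-NS3 protease at pH 8.0. Cleavage of 1.5 microM Rhodamine110 substrate was then followed by fluorescence for 15 minutes.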
Regarding `COC(=O)[C@]12C(=O)C(C)=C(O)[C@@]1(C)C(C)=CC1[C@@]34CC[C@@H](OC(C)=O)C(C)(C)C3[C@H](C[C@]12C)OC4=O` (some centres not stated), the Potency entry was “inactive”.

Take `COc1cc(C[C@H]2COC(=O)[C@@H]2Cc2ccc(O)c(OC)c2)ccc1O`: the Potency was 35.5 µM (active).

For `O=C(O)Cc1nn(Cc2nc3cc(C(F)(F)F)ccc3s2)c(=O)c2nccnc12`, the Potency result is “inactive”.

For `C/C=C(/C)C(=O)O[C@H]1C=C(C)C[C@H](OC(=O)c2ccc(O)cc2)C2[C@](O)(C(C)C)CC[C@@]21C` (some centres not stated), the Potency entry was “inactive”.

As for `CCC[C@@H]1C[C@@H](C(=O)N[C@@H]([C@H]2O[C@H](SC)[C@H](OP(=O)(O)O)[C@@H](O)[C@H]2O)[C@H](C)Cl)N(C)C1`, the Potency entry is “inactive”.

Regarding `C=CC1(C)CC(O)C2(CCC3C(C)(C(=O)O)CCCC3(C)C2=O)C1` (configuration not stated), the Potency entry is “inactive”.

For the compound `CC1CCC2C(C)(C)C(O)CCC2(C)C12Cc1c(O)cc3c(c1O2)CN(C(CCC(N)=O)C(=O)O)C3=O` (configuration not stated), the Potency result is “inactive”.

A further test concerns Zika virus NS2B-NS3 protease (linked construct). Put plainly: Primary screen NINDS Rhodamine qHTS for Zika virus inhibitors (AID 1347160). Further: nearly all actives have a fitted effect of over 55% in size. The note with it: purified NS2B-NS3 protease, Rhodamine110 substrate fluorescence; series mostly up to 57.1 µM. An outline of the steps: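 Percent inhibition, normalized to uninhibited and enzyme-free controls, is fitted to a 4-parameter Hill equation. Fluorescence change comes from a 15-min cleavage of 1.5 microM bis-peptide Rhodamine110 substrate by 25 nM linked NS2B-NS3 at room temperature.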
In general terms: In qHTS, concentration-response curves come from the screen itself.
Consider `CC1=C(C)C(=O)OC(C(C)(O)C2CCC3C4CC=C5CC(OC6OC(COC7OC(CO)C(O)C(O)C7O)C(O)C(O)C6O)CC(O)C5(C)C4CCC32C)C1` (configuration not stated), for which the Potency result was “inactive”.

`COc1ccc2c(c1O)OC[C@H]1c3ccc(O)cc3O[C@@H]21`: the Potency result was “inactive”.

Regarding `COc1cccc2c1CCC[C@H]2CN(C)CCc1ccc2ccoc2c1`, the Potency result is “inactive”.

Turning to `Cc1onc(-c2ccccc2)c1C(=O)N[C@@H]1C(=O)N2[C@@H]1SC(C)(C)[C@@H]2C(=O)O`, the Potency result is “inactive”.

`C[C@]1(OC(=O)/C=C/c2ccccc2)C[C@H](O)[C@]2(O)C=CO[C@@H](O[C@@H]3O[C@H](CO)[C@@H](O)[C@H](O)[C@H]3O)C12` (some centres not stated): the Potency entry was “inactive”.

Take `O=C1Nc2ccc(O)cc2O[C@H]1O[C@@H]1O[C@H](CO)[C@@H](O)[C@H](O)[C@H]1O`: the Potency entry is “inactive”.

As for `CC(C)CC1(C(=O)OCc2ccc(O[C@@H]3O[C@H](CO)[C@@H](O)[C@H](O)[C@H]3O)cc2)CC(=O)OC(C(=O)O)CC(=O)OCC2OC(O1)C(OC(=O)/C=C/c1ccc(O)cc1)C(O)C2O` (some centres not stated), the Potency entry is “inactive”.

Regarding `C=C1C(=O)OC2/C=C(\C)CC/C=C(\C(=O)O)CC/C=C(\C)CCC12` (configuration not stated), the Potency result is “inactive”.

Turning to `Cc1ccc(Sc2cncc3sc(C(N)=O)cc23)cc1`, the Potency entry was “inactive”.

`C[C@@H]1CCC2C(C)(C)[C@H](O)CC[C@]2(C)[C@@]12Cc1c(O)cc3c(c1O2)CN(CCO)C3=O` (some centres not stated): the Potency entry is “inactive”.

In the case of `CCn1c2ccccc2c2cc(CNC)ccc21`, the Potency result is “inactive”.

Consider `CNC(=O)c1ccc2cc([C@@]3(O)CCn4cncc43)ccc2c1`, for which the Potency entry is “inactive”.

For `CC1(CO)CC2C(O)C(=O)C3(CO)CC3(C)C2C1` (configuration not stated), the Potency entry was “inactive”.

`O=C(O)Cc1nn(Cc2nc3cc(C(F)(F)F)ccc3s2)c(=O)c2nccnc12`: the Potency result was “inactive”.

On to `C=CC1(C)CC(O)C2(CCC3C(C)(C(=O)O)CCCC3(C)C2=O)C1` (configuration not stated), for which the Potency entry was “inactive”.

Values taken from PubChem BioAssay (NCATS).
